Screening data deposited in PubChem by National Center for Advancing Translational Sciences (NCATS).
A selection: hits, their analogues and other compounds. The true share with any hit is near 0.85%.
GLS inh: blocks human kidney-isoform glutaminase activity | Potency, µM (doses to about 45.5 µM), actives largely listed as inhibitors | GLS enzymatic activity, qHTS titration | 0.21% of 410,000 active | AID 624170
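hKGA in 45 mM KH2PO4 (pH 8.2), 0.02% Tween-20 with compound, then 1mM L-Glutamine (stock as added) plus glutamate oxidase/HRP/Amplex red coupling mix. Fluorescence read initially and after 30 min at RT; signal change reflects glutamate formation.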
GRP78 ERSR act: inducers of ER stress response in human glioma cells; AID 602332; 0.02% of 420,000 active; U87-MG GRP78 promoter luciferase reporter, 16 h; Potency, µM, most hits filed as activators; note: series mostly up to about 76 µM; nearly all actives have a fitted effect of over 35% in size
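ERSR induction read as luciferase luminescence (Bright-Glo, 10 min at room temperature) in stably transfected human U87-MG glioma cells exposed to compounds for 16 h, using GRP78 as sensor.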
CCT chaperon mod: changes cytosolic chaperonin activity | purified chaperonin ATPase assay, HTRF ADP detection, 30 min | activity change, % (test concentration not listed), hits read low | AID 651819 | 0.3% of 360,000 active; in the data active = activity change below about -30%
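First, chaperonin was dispensed at 40 nM or 20 nM final depending on batch activity. Next, compounds were pinned at 76 uM and ATP added at 10 uM. After 30 min at 37 °C, ADP detection reagents ran 30 min at ambient temperature.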
mIDH1 inhibitor: blocks human mutant IDH1 R132H enzyme. AID 602179. Potency, µM (top dose mostly 76.6 µM), usual class: inhibitors. IDH1-R132H enzyme, NADPH consumption, diaphorase/resazurin fluorescence. O75874. 0.093% of 390,000 active; note: nearly all actives have a fitted effect of over 65% in size
Target sequence (O75874 whole entry R132H, stated change not applied): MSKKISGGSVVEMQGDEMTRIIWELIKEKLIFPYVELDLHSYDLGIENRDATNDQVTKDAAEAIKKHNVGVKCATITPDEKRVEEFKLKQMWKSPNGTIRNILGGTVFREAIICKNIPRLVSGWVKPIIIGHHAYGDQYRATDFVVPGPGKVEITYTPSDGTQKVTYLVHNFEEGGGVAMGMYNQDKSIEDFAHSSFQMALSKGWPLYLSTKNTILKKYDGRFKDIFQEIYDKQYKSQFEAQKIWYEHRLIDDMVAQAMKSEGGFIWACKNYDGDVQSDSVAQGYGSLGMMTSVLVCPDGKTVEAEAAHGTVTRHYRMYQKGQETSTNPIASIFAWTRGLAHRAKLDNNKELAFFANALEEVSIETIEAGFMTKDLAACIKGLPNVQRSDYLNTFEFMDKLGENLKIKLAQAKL
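IDH1-R132H (0.5 ug/mL) preincubated 30 min with compound, then NADPH (0.016 mM) and alpha-KG (2 mM) added; 80 min at RT, pH 7.5. Remaining NADPH coupled via diaphorase/resazurin to fluorescence (540/590 nm); concentration-response curves normalized to no-enzyme control.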
Akt phos inh: blocks phosphorylation of Akt | Neuro2A IGF-stimulated pAkt S473 HTRF, 20 min; stronger effect = lower value | activity change, % for hits at 50 µM | 0.32% of 360,000 active; in the data active = activity change below about -80%
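Neuro2A cells (4,500/well, DMEM with 0.5% FBS) were treated with compound at a single 50 µM final concentration, stimulated with 6 nM IGF for 20 min at 37 °C, and lysed. Phospho-Akt Ser473 was read by HTRF as 665/615 ratio ×10^4.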
MmCpn inh: inhibitors of Methanococcus maripaludis chaperonin TRiC (MmCpn) | Potency, µM (titrated, usually from 76.9 µM), usual class: inhibitors | 0.031% of 330,000 active | purified Mm-Cpn ATPase, ADP Transcreener TR-FRET; note: nearly all actives have a fitted effect of over 80% in size
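Purified archaeal Mm-CPN (25nM final) preincubated 10 min at 37degC with compound, then 10uM ATP for 30 min at 37degC; ADP measured by HTRF Transcreener TR-FRET; buffer 30 mM TRIS pH 7.4, 100mM KCl, 5mM MgCl2, 1mM DTT.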
Large screens that a line does not name were inactive. Unless noted, calls come from the whole dose curve; as a rule, active = well fitted curve in the direction sought with a large enough effect; inconclusive = small, poorly fitted or top-dose-only effect, or another doubt; inactive = no such curve, though single readings can be large; an effect the other way counts as inactive or inconclusive.

Cc1ccccc1C(=O)NCC(=O)OCC(=O)NC(C)C1CC2CCC1C2 (configuration not stated)	none
Cc1occc1C(=O)Nc1ccc(S(=O)(=O)N2CCCC2)cc1	none
O=C(Cn1sc2ccccc2c1=O)Nc1ccc(Br)cc1	GLS inh 7.1µM (no result: MmCpn inh)
Cc1ccccc1NC(=S)NNc1ncc(C(F)(F)F)cc1Cl	MmCpn inh 50µM
CCc1ccc(NC(=O)CSC2=Nc3ccccc3C3=NC(CC(=O)NCc4cccs4)C(=O)N23)cc1 (configuration not stated)	none (no result: CCT chaperon mod, Akt phos inh, MmCpn inh)
COC(=O)c1ccc(C(=O)N2CCc3c(C(=O)NC(C)c4ccco4)c(OC)cc(=O)n3CC2)cc1 (configuration not stated)	none (no result: GLS inh, CCT chaperon mod, mIDH1 inhibitor, Akt phos inh, MmCpn inh)
CC1=C2C(CCS2(=O)=O)CC2(C1)C(=O)OC(C)(C)OC2=O (configuration not stated)	GLS inh inconclusive, Akt phos inh -82%
Cc1cccc(-n2ncc3c(NCCCN4CCCC4=O)ncnc32)c1	Akt phos inh -106%
O=C(O)C1CCCN(S(=O)(=O)c2cccs2)C1 (configuration not stated)	none
Cc1c(-c2ccccc2)nc2ccccc2c1C(=O)OCC(=O)Nc1ncc(C(F)(F)F)cc1Cl	CCT chaperon mod -53, MmCpn inh inconclusive
O=C(CCS(=O)(=O)c1ccc(Br)cc1)NCc1ccc(F)cc1	GLS inh inconclusive, CCT chaperon mod -80 (no result: Akt phos inh)
COc1ccc(/C=N/NC(=S)N[C@H]2CC3CCC2C3)cc1 (some centres not stated)	CCT chaperon mod -67
CCCc1cc(=O)oc2cc(C)cc(OCC(=O)NC(Cc3ccc(Cl)cc3)C(=O)O)c12 (configuration not stated)	none
O=C(COC(=O)c1cccnc1SCC(=O)NCc1ccccc1)NCc1ccccc1	Akt phos inh -89%
Cc1cc(N/N=C/c2ccc(O)cc2)nc(NS(=O)(=O)c2ccccc2)n1	GLS inh 13µM
N/C(=N\OC(=O)c1ccccc1)c1ccn[nH]1	CCT chaperon mod -31, MmCpn inh inconclusive
COc1ccc(-c2nc3c(C#N)c[nH]n3c2NC2CCCCC2)cc1	GLS inh 13µM (no result: CCT chaperon mod, Akt phos inh, MmCpn inh)
C=C(C)C(=O)Nc1ccc(OC(F)(F)C(F)F)c(NC(=O)C(=C)C)c1	GLS inh 13µM
Cc1ccc(S(=O)(=O)Nc2ccc(C(=O)N3CCCC3)cc2)cc1	none
CC(C)n1nc(C(=O)Nc2ccc(-n3cnnn3)cc2)c2ccccc2c1=O	CCT chaperon mod -31
Cc1ccnn1CC(=O)N1CCOc2c(cc(-c3ncc(C(F)(F)F)cc3Cl)cc2OCC2CCCO2)C1 (configuration not stated)	none (no result: GLS inh, CCT chaperon mod, mIDH1 inhibitor, Akt phos inh, MmCpn inh)
O=C(COC(=O)c1ccccc1NC(=O)c1ccco1)Nc1ccc2c(c1)OCO2	Akt phos inh -102%
Cc1nc2ccc(C(=O)N3CCOc4ccc(CN5CCOCC5)cc4C3)cc2nc1C	none (no result: GLS inh, CCT chaperon mod, mIDH1 inhibitor, Akt phos inh, MmCpn inh)
CCCCCCCCCCCCCCCC(=O)O[C@H]1[C@@H](O)[C@@H](O)[C@@H]([C@H](NC(=O)[C@@H]2C[C@@H](CCC)CN2C)[C@H](C)Cl)O[C@@H]1SC	none (no result: CCT chaperon mod, mIDH1 inhibitor, Akt phos inh, MmCpn inh)
C/C(=N\NC(=O)c1ccccc1O)c1c(O)cc(C)oc1=O	none
CCc1ccccc1N/N=C(/C)c1c(O)cc(C)oc1=O	GLS inh 11µM
CN(C)c1ccc(C(=S)N2CCN(c3ccc([N+](=O)[O-])cc3)CC2)cc1	none
Cc1ncc2c(c1CNS(=O)(=O)N(C)C)CCN(C(=O)/C=C/c1ccccc1)C2	none (no result: GLS inh, CCT chaperon mod, mIDH1 inhibitor, Akt phos inh, MmCpn inh)
COc1cccc(-c2csc(N3CCC(C(N)=O)CC3)n2)c1	none (no result: GLS inh, GRP78 ERSR act, CCT chaperon mod, mIDH1 inhibitor, Akt phos inh)
Cc1ccc2c(c1)Oc1ccc([N+](=O)[O-])cc1C(=O)N2	none
CO[C@@]1(NC(=O)CSCC#N)C(=O)N2C(C(=O)O)=C(CSc3nnnn3C)CS[C@@H]21	GLS inh 11µM
CO/N=C1/CC2(CC3CC(C/C=C(/C)CC(C)/C=C\C=C4\COC5C(O)C(C)=CC(C(=O)O3)C45O)O2)OC(/C(C)=C/C(C)C)C1C (configuration not stated)	none (no result: CCT chaperon mod, mIDH1 inhibitor, Akt phos inh, MmCpn inh)
O=C(N/N=C/c1ccc(O)cc1O)/C(=C/c1ccccc1)CCO	CCT chaperon mod -35
CC1(C)CC[C@]2(C(=O)n3ccnc3)CC[C@]3(C)[C@H](C(=O)C=C4[C@@]5(C)C=C(C#N)C(=O)C(C)(C)[C@@H]5CC[C@]43C)[C@@H]2C1	GLS inh 10µM (no result: MmCpn inh)
